DAX1 StAR inh: DAX1 (NR0B1) inhibitors on StAR promoter, primary screen, cell-based, luminescence, SF-1 (NR5A1), full-length DAX-1 | 370,000 tested, 1.1% active | HEK293T StAR-luciferase reporter, SF-1/DAX-1 repression relief | inhibition, % at 6.8 µM;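 active = inhibition above the mean over all tested compounds plus 3 SD, cut at about 3.6% in these data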;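 also: 0% = DAX-1 cells with DMSO and 100% = cells lacking DAX-1 with DMSO; higher inhibition means more luminescence from relief of DAX-1 repression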
hgDAF12 agonist: H. glycines DAF-12 receptor agonists, primary screen, cell-based, luminescence, HEK293, GAL4 fusion, UAS-luciferase | AID 687014, 2013 | HEK293 GAL4-hgDAF12 UAS-luciferase reporter, agonist luminescence; normalized to butyrate control | 370,000 tested, 1.8% active | activation, % at 6.8 µM | Nuclear hormone receptor DAF-12 (Heterodera glycines), GAL4 fusion;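 active = activation above a cutoff set at the mean of all screened compounds plus 3 SD, cut at about 10% in these data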;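 also: 0% = DMSO wells and 100% = sodium butyrate wells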
hcDAF-12 act: H. contortus DAF-12 nuclear receptor activators, primary screen, cell-based, luminescence, HEK293, lit1-tk-luc reporter. 370,000 tested, 1.4% active. HEK293 hcDAF-12 lit1-tk-luc reporter; 0% DMSO, 100% Δ7-dafachronic acid. activation, % at 6.8 µM. AID 652067, 2013;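 active = activation above the mean of all tested compounds plus 3 SD, cut at about 5.5% in these data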;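 also: 100% = response to 3 µM Δ7-dafachronic acid high control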
ssDAF12 agonist: S. stercoralis DAF-12 nuclear receptor activators, primary screen, cell-based, luminescence, HEK293, GRIP1 co-expression, lit1-tk-luc; Nuclear hormone receptor DAF-12 (Strongyloides stercoralis); HEK293 ssDAF-12/GRIP1 lit1-tk-luc reporter; % of 3 µM dafachronic acid response; activation, % at 6.8 µM; 370,000 tested, 1% active; AID 652126, 2013;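 active = activation above the mean over all tested compounds plus 3 SD, cut at about 0.9% in these data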;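 also: 0% = DMSO-only wells and 100% = 3 µM delta7-dafachronic acid wells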
esBAF inh: Bmi1 luciferase reporter increase in mESCs, primary screen, esBAF inhibitor project, mouse ES cells, Bmi1 luciferase knock-in, single point. 24 h; 100% = twice the neutral-well signal. AID 602393, 2012. 350,000 tested, 2% active. reporter increase, % at 12.5 µM; in the data active = activation above about 40%;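 also: 0% = median of the plate's neutral control wells and 100% = double that signal; a rise in the Bmi1 reporter signal indicates esBAF inhibition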
Wnt act: Wnt/beta-catenin pathway activators, primary screen, cell-based, plate reader, single point; Wnt/beta-catenin reporter cell assay, activator; 300,000 tested, 1.2% active; activation, % at 9.35 µM; AID 743398, 2014; in the data active = activation above about 30%, passing the limit was not always enough;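 also: 0% = neutral control wells and 100% = positive control wells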
DAX1 conf: DAX1 (NR0B1) inhibitors relieving SF-1 repression, confirmation, cell-based, luminescence, HEK293T, full-length DAX-1, SF-1 activated StAR promoter; shares compounds with DAX1 StAR inh; HEK293T StAR-promoter luciferase reporter, SF-1/DAX-1 repression; inhibition, % at 6.8 µM; 2,400 tested, 87% active;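 active = inhibition above the average of every tested compound plus 3 SD, cut at about 3.8% in these data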;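 also: 0% = DAX-1 cells with DMSO and 100% = no DAX-1 control cells with DMSO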
Target sequence (P51843 whole entry, looked up): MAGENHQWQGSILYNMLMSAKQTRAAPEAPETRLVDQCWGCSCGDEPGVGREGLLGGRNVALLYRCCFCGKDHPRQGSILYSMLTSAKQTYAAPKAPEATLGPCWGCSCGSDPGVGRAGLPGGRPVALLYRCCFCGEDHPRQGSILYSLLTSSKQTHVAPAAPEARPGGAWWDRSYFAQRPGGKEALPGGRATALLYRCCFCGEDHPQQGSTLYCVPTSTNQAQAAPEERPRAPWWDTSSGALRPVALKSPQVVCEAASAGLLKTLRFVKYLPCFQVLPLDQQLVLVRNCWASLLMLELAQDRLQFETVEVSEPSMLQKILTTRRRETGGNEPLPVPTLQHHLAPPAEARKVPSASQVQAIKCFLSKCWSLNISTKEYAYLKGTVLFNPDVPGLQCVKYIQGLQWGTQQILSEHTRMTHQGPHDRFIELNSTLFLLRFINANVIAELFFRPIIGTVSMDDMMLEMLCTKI
SF1 mutant ctr: StAR reporter signal changes without DAX1, counter-screen for DAX1 inhibitor project, cell-based, luminescence, AF-2 mutant SF-1, transactivation; HEK293 StAR-luciferase, SF-1 AF2 mutant; shares compounds with DAX1 StAR inh; 2,400 tested, 78% active; AID 652136, 2013; inhibition, % at 6.8 µM;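 active = inhibition above the mean of all tested compounds plus 3 SD, cut at about 3% in these data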;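 also: 0% = DAX-1 transfected cells with DMSO and 100% = cells without DAX-1 with DMSO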
LXRb hcDAF ctr: LXR agonists, Gal4 luciferase reporter, confirmation, counter-screen for hcDAF-12 agonist project, cell-based, luminescence, HEK293, H. contortus campaign. shares compounds with hcDAF-12 act. HEK293 Gal4-LXR tk-luc reporter, 24 h; normalized: DMSO 0%, positive control 100%. activation, % at 6.8 µM. 3,400 tested, under 10 active. AID 743027, 2013;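 active = mean percent activation of the reporter above a cutoff set as the average over tested compounds plus their standard deviation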
hcDAF12 ag: H. contortus DAF-12 receptor agonists, confirmation, cell-based, luminescence, HEK293, lit1-tk-luc, triplicate; shares compounds with hcDAF-12 act; HEK293 hcDAF-12 lit1-tk-luc reporter; % of Δ7-dafachronic acid response; activation, % at 6.8 µM; 3,400 tested, 61% active; AID 743032, 2013;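 active = mean activation across triplicate tests above the threshold derived from the earlier primary screen, cut at about 5.5% in these data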;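 also: 0% = DMSO only wells and 100% = 3 µM Δ7-dafachronic acid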
hgDAF12 ag: H. glycines DAF-12 receptor agonists, confirmation, cell-based, luminescence, HEK293, GAL4-LBD fusion; activation, % at 6.8 µM; HEK293 GAL4-hgDAF12 luciferase reporter, agonist mode; percent of butyrate response; shares compounds with hgDAF12 agonist; 3,300 tested, 80% active;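 active = mean activation over triplicate wells above the hit cutoff derived from the earlier primary screen, cut at about 11% in these data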;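 also: 0% = DMSO low control and 100% = 2 mM sodium butyrate high control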
LXR ag 2: LXR agonists, Gal4 luciferase reporter, confirmation, counter-screen for hgDAF-12 agonist project, cell-based, luminescence, HEK293, H. glycines campaign | shares compounds with hgDAF12 agonist | 24 h | activation, % at 6.8 µM | 3,300 tested, under 10 active;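 active = mean activation of the triplicate above a set limit carried over from the primary screen, none filed active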
Active calls of the source: *; ? = inconclusive; nt = no result shown. Most compounds without a hit are left out; they make up all but 4.2% or so of the library.

SMILES	DAX1 StAR inh	hgDAF12 agonist	hcDAF-12 act	ssDAF12 agonist	esBAF inh	Wnt act	DAX1 conf	SF1 mutant ctr	hgDAF12 ag	LXR ag 2	others
CN(C(=O)c1ccco1)c1nc2c(s1)CCCC2	5.1*	12.1*	8.6*	1.6*	-4.1	23.1	15.8*	6.4*	nt	nt	LXRb hcDAF ctr=1.0;hcDAF12 ag=8.3*
O=C(NC1CCCCC1)c1ccc(-c2ccccc2F)o1	8.7*	19.6*	10.0*	2.0*	-2.2	18.3	18.5*	6.2*	19.2*	1.1	LXRb hcDAF ctr=0.9;hcDAF12 ag=6.1*
Cc1cc(C)nc(N(C#N)C(C)C(=O)N(C)C)n1 (stereo unspecified)	-0.2	-0.3	-1.2	-1.3	5.8	-2.3	nt	nt	nt	nt
CO[C@H]1CN(C)C(=O)c2cc(NC(C)=O)ccc2OC[C@@H](C)N(Cc2cc(F)ccc2F)C[C@H]1C	nt	nt	nt	nt	3.0	nt	nt	nt	nt	nt
COc1ccc(-c2noc(-c3ccc4c(c3)OCO4)n2)cc1	0.9	2.9	1.0	-0.6	nt	20.8	nt	nt	nt	nt
Nc1cccc(-c2cn3cc(C(F)(F)F)cc(Cl)c3n2)c1	5.3*	13.7*	11.8*	2.1*	-36.5	nt	12.8*	7.6*	17.8*	0.8	LXRb hcDAF ctr=1.4;hcDAF12 ag=9.1*
Cn1cccc1C(=O)C(=O)Nc1ccc(F)c(F)c1	4.9*	14.7*	5.0	1.8*	45.6*	-1.1	9.1*	7.7*	16.2*	0.8
COC1CCN(C(=O)c2cc(COc3cc(C)ccc3C)on2)CC1	0.0	1.9	-1.7	-0.8	28.7	13.8	nt	nt	nt	nt
CC(=O)Nc1ccc(-c2csc(Nc3ccccn3)n2)cc1	2.6	7.4	5.2	-0.1	33.5	-0.6	nt	nt	nt	nt
COc1ccc2c(c1OC)C(=O)N(c1cccc(C(F)(F)F)c1)C2	5.1*	19.2*	5.7*	0.2	46.1*	nt	13.0*	4.4*	14.8*	0.5
Cc1ccccc1Nc1nc(N)c2ccccc2n1	5.3*	19.4*	7.1*	0.5	-20.4	39.7*	12.5*	5.6*	17.2*	0.9	LXRb hcDAF ctr=1.2;hcDAF12 ag=5.3
O=C(COc1ccccc1[N+](=O)[O-])Nc1ccc2c(c1)OCO2	6.7*	15.5*	9.2*	0.3	57.9*	15.9	6.8*	4.1*	11.8*	0.7	LXRb hcDAF ctr=0.8;hcDAF12 ag=5.8*
CCCC(=O)Nc1ccc2c(c1)C(=O)N(C)C[C@H](OC)[C@H](C)CN(CCC(F)(F)F)[C@@H](C)CO2	nt	nt	nt	nt	-2.4	nt	nt	nt	nt	nt
COc1ccc(S(=O)(=O)N(C)C[C@@H]2OCCCC[C@H](C)Oc3ccc(N(C)C)cc3C(=O)N([C@@H](C)CO)C[C@@H]2C)cc1	nt	nt	nt	nt	2.5	nt	nt	nt	nt	nt
CCOC(=O)/C=C/C(=O)N1CCc2ccccc21	-0.7	0.4	3.1	-0.9	-4.0	nt	nt	nt	nt	nt
O=C(Nc1ccc(-c2nc3cccnc3s2)cc1)c1ccco1	8.9*	19.3*	6.4*	2.0*	-7.0	19.6	16.7*	8.4*	18.3*	1.2
Cc1cc2n(n1)C(c1ccco1)Nc1ccccc1-2 (stereo unspecified)	0.5	0.8	-1.2	-1.3	-0.2	nt	nt	nt	nt	nt
O=C(CSc1ccccc1)Nc1nccs1	0.0	6.2	1.2	0.2	nt	-3.3	nt	nt	nt	nt
COC(=O)CSc1nc2ccc(C)cc2cc1C#N	8.8*	25.9*	7.2*	1.4*	nt	67.1*	18.8*	11.1*	19.9*	1.1	LXRb hcDAF ctr=1.4;hcDAF12 ag=3.9
O=C1C(c2cc(=O)c3ccccc3[nH]2)=C(O)c2ccccc21	4.6*	21.1*	10.3*	1.6*	-6.6	?	16.4*	8.0*	18.3*	0.8	LXRb hcDAF ctr=1.1;hcDAF12 ag=8.1*
CCCc1[nH]n(-c2ccc(F)cc2)c(=O)c1C=NCC1CCCO1 (stereo unspecified)	-0.8	1.0	0.3	-1.5	0.4	1.2	nt	nt	nt	nt
O=C(Nc1nc2cc3c(cc2s1)OCO3)C1CCCCC1	11.8*	14.4*	9.8*	0.3	nt	32.1*	14.7*	7.7*	15.6*	1.0	LXRb hcDAF ctr=1.2;hcDAF12 ag=5.2
O=C(O)CC/C(=N/NC(=O)c1cccs1)c1ccccc1	5.8*	13.5*	9.6*	0.6	nt	7.4	3.8*	3.3*	10.9*	0.3	LXRb hcDAF ctr=0.0;hcDAF12 ag=2.0
C[C@@H]1CCCCO[C@H](CN(C)C(=O)Nc2ccc3c(c2)OCO3)[C@@H](C)CN([C@@H](C)CO)C(=O)c2cc(NC(=O)c3ccccc3)ccc2O1	nt	nt	nt	nt	4.3	nt	nt	nt	nt	nt
O=C(CC1SC(=O)N(c2ccccc2)C1=O)Nc1ccccc1 (stereo unspecified)	1.3	6.4	1.4	-0.4	nt	nt	nt	nt	nt	nt
Cc1cc(-c2cn3ccccc3n2)c(C)n1-c1ccccc1	4.6*	13.6*	5.7*	0.3	nt	6.0	16.6*	5.4*	7.2	0.9
C/C(=N\NC(=O)c1c(Br)c(C)nn1C)c1cccc(NC(=O)c2ccccc2F)c1	0.4	-1.3	-1.1	-1.6	nt	11.1	nt	nt	nt	nt
O=C1C(=Cc2cccs2)CCc2ccccc21	7.7*	18.0*	9.4*	1.4*	nt	47.8*	11.9*	6.2*	18.5*	0.9	LXRb hcDAF ctr=1.8;hcDAF12 ag=8.7*

Assay outcomes from PubChem.
